Targets with a hit are over-represented here; the source holds about 7,900 in all. About 0.6% of all pairs of compound and target were hits.
What was measured:
Assay in all cases: log2 fold change, soluble protein after heating vs DMSO (PISA); higher = thermal stabilisation; K562 cells, 10 uM, 30 min; active = over 0.2 and 3.5 SD of the protein, either way, in both replicates (recomputed)
[1] = compound: CN1CCN(CCOc2cc(OC3CCOCC3)c3c(Nc4c(Cl)ccc5c4OCO5)ncnc3c2)CC1 [saracatinib]
Summary of the method: (§1)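 Thermal stability values are relative to control samples and come from duplicates. They are expressed as log2 fold changes. For measurement, K562 cells (2×10^6 cells/mL) received 10 μM compound for 30 min, and aliquots were heated for 3 min over 48°C-58°C, pooled, and extracted at 4°C in PBS with 0.5% NP-40. Soluble protein, the supernatant after 21,000xg for 90 min, was quantified by TMTpro 16plex LC-MS/MS with equalised channel sums.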

[2] = compound: CN1CCN(c2nc(C3=C(c4c[nH]c5ccccc45)C(=O)NC3=O)c3ccccc3n2)CC1 [sotrastaurin]
Summary of the method: as §1

[3] = compound: CN1CC[C@H](c2c(O)cc(O)c3c(=O)cc(-c4ccccc4Cl)oc23)[C@H](O)C1 [alvocidib]
Summary of the method: as §1

[4] = compound: CN1CCc2c(c3ccccc3n2Cc2ccc(C(=O)NO)cc2)C1 [Tubastatin A]
Summary of the method: as §1

[5] = compound: CNC(=O)C1=CC=CC=C1NC2=NC(=NC=C2Cl)NC3=C(C=C(C=C3)N4CCOCC4)OC
Summary of the method: as §1

[6] = compound: CNC(=O)c1ccc(Nc2ncc(C(F)(F)F)c(NCc3nccnc3N(C)S(C)(=O)=O)n2)cc1 [defactinib]
Summary of the method: as §1

[7] = compound: CNCc1ccc(-c2[nH]c3cc(F)cc4c3c2CCNC4=O)cc1 [rucaparib]
Summary of the method: as §1

[8] = compound: CNc1nc(-c2ccc3c(N)n[nH]c3c2)cc(N2C[C@@H](C(=O)NC3CCCCC3)CC[C@H]2C)n1
Summary of the method: as §1

[9] = compound: COC(=O)N[C@@H](C)CNc1nccc(-c2cn(C(C)C)nc2-c2cc(Cl)cc(NS(C)(=O)=O)c2F)n1 [encorafenib]
Summary of the method: as §1

[10] = compound: COC(=O)[C@H](CCSC)NC(=O)C1=C(C=C(C=C1)NC[C@H](CS)N)C2=CC=CC=C2
Summary of the method: as §1

Measured: log2 fold change

UBE2E3 (UniProt Q969T4)
inactive: [1] -0.03 | [2] -0.044 | [3] -0.085 | [4] -0.074 | [5] 0.067 | [6] -0.162 | [7] -0.014 | [8] -0.022 | [9] 0.017 | [10] -0.067

TRMT10C (UniProt Q7L0Y3)
inactive: [1] -0.129 | [2] -0.013 | [3] -0.126 | [4] -0.064 | [5] -0.024 | [6] -0.055 | [7] -0.011 | [8] 0.042 | [9] 0.041 | [10] -0.056

TNPO1 (UniProt Q92973)
inactive: [1] 0.034 | [2] -0.062 | [3] -0.141 | [4] -0.064 | [5] -0.013 | [6] -0.123 | [7] -0.04 | [8] 0.009 | [9] 0.029 | [10] 0.006

UFL1 (UniProt O94874)
inactive: [1] -0.033 | [2] -0.035 | [3] 0.027 | [4] 0.076 | [5] 0.018 | [6] -0.045 | [7] 0.1 | [8] 0 | [9] 0.121 | [10] -0.119

UFD1 isoform 1 (UniProt Q92890)
inactive: [1] 0.008 | [2] 0.005 | [3] -0.021 | [4] 0.027 | [5] -0.022 | [6] -0.013 | [7] -0.02 | [8] -0.054 | [9] -0.004 | [10] 0

TUBA4A (UniProt P68366)
Chain of UniProt P68366 (P68366 whole entry, looked up): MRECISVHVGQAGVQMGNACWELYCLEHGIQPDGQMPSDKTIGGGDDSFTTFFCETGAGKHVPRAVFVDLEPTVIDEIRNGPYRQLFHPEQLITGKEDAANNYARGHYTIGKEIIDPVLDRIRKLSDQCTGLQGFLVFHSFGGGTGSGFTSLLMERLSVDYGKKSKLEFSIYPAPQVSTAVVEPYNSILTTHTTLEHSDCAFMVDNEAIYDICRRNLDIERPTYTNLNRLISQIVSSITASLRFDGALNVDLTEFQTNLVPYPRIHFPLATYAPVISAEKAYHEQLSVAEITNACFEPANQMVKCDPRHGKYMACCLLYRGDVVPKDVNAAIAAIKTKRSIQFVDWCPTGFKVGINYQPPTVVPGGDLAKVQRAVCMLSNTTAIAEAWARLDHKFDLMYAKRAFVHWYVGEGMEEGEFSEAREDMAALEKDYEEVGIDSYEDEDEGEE
inactive: [1] 0.045 | [2] -0.012 | [3] -0.048 | [4] -0.051 | [5] -0.039 | [6] -0.024 | [7] -0.046 | [8] 0.038 | [9] -0.012 | [10] 0.013

TNPO2 (UniProt O14787)
Chain of UniProt O14787 (O14787 whole entry, looked up): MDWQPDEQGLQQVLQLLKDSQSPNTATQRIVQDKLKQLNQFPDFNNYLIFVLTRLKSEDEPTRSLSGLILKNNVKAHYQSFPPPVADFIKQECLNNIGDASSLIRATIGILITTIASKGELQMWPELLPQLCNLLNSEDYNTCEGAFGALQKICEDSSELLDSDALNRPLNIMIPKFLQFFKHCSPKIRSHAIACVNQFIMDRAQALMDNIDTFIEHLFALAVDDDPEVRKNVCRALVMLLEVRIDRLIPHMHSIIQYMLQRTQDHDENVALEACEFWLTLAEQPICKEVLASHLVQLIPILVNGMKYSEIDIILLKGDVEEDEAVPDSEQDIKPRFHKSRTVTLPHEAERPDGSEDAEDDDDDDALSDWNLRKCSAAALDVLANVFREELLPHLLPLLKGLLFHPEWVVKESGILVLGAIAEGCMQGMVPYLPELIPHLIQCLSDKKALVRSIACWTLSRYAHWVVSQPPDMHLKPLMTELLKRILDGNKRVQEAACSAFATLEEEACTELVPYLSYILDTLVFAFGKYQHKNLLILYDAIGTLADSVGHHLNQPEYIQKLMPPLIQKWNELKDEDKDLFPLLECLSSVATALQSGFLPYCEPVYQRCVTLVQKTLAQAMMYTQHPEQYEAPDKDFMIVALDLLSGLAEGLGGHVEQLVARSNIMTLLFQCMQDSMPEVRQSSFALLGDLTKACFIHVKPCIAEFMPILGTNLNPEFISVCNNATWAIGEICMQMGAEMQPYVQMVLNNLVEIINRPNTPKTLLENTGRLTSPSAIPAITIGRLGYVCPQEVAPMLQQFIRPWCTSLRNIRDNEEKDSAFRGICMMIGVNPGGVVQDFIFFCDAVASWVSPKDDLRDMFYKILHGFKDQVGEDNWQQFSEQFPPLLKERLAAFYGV
inactive: [1] 0.066 | [2] -0.055 | [3] -0.188 | [4] 0.03 | [5] 0.013 | [6] -0.188 | [7] -0.051 | [8] 0.054 | [9] 0.133 | [10] -0.079

XPNPEP3 (UniProt Q9NQH7)
inactive: [1] 0.022 | [2] -0.017 | [3] -0.029 | [4] -0.021 | [5] 0 | [6] -0.033 | [7] -0.018 | [8] -0.035 | [9] -0.005 | [10] 0.038

TMEM63B (UniProt Q5T3F8)
Chain of UniProt Q5T3F8 (Q5T3F8 whole entry, looked up): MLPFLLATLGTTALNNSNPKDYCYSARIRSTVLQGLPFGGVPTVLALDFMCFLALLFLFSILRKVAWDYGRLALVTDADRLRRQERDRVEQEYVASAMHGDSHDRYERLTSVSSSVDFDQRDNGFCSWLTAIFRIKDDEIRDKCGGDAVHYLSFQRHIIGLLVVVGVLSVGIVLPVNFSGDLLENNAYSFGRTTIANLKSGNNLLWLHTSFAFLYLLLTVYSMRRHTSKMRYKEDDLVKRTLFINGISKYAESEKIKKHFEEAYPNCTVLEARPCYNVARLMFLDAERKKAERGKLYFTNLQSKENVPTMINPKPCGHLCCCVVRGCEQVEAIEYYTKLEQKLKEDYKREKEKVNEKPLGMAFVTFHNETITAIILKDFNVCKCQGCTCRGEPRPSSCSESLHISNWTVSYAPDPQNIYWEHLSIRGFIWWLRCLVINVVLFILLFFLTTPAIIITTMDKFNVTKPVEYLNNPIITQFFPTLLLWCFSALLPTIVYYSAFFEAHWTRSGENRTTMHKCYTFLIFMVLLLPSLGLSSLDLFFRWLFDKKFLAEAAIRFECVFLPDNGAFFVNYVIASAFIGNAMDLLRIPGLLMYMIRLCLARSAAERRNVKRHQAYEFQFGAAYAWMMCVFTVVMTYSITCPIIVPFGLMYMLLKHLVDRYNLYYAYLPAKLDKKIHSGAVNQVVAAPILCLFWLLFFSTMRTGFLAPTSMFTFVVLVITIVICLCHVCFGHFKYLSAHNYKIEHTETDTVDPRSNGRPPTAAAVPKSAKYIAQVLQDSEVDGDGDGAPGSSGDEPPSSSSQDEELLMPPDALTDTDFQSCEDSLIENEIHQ
inactive: [1] -0.084 | [2] -0.055 | [3] 0.021 | [4] -0.015 | [5] 0.019 | [6] 0.015 | [7] -0.004 | [8] -0.068 | [9] 0.023 | [10] 0

XPOT (UniProt O43592)
inactive: [1] 0.017 | [2] -0.102 | [3] -0.023 | [4] 0.026 | [5] 0.076 | [6] -0.022 | [7] 0.005 | [8] -0.116 | [9] 0.076 | [10] -0.044

TRIP10 isoform 2 (UniProt Q15642)
Chain of UniProt Q15642 (Q15642 whole entry, looked up): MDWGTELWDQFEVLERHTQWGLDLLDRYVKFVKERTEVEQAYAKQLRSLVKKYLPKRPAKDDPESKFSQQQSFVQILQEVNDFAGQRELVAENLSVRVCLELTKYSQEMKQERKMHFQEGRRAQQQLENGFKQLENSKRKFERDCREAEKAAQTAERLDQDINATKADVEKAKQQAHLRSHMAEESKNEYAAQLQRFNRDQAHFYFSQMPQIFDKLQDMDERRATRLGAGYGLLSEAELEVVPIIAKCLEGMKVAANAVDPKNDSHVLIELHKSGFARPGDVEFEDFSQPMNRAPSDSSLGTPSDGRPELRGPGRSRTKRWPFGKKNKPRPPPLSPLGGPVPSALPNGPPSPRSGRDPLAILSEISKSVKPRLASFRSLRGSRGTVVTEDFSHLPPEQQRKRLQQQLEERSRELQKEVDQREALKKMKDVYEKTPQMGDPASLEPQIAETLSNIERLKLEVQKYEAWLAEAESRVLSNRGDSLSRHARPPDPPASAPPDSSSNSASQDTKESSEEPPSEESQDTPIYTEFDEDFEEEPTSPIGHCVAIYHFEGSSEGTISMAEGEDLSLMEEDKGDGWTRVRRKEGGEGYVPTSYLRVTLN
inactive: [1] 0.021 | [2] 0.151 | [3] 0 | [4] 0.051 | [5] -0.258 | [6] -0.196 | [7] 0.071 | [8] -0.081 | [9] -0.147 | [10] -0.246

WDR37 isoform 2 (UniProt Q9Y2I8)
inactive: [1] -0.094 | [2] -0.01 | [3] 0.207 | [4] -0.019 | [5] -0.077 | [6] 0 | [7] 0.064 | [8] -0.108 | [9] 0.084 | [10] -0.007

XRCC5 (UniProt P13010)
inactive: [1] -0.057 | [2] -0.332 | [3] -0.214 | [4] 0.173 | [5] -0.032 | [6] -0.37 | [7] 0.07 | [8] 0.048 | [9] 0.21 | [10] -0.067

TMEM214 (UniProt Q6NUQ4)
Chain of UniProt Q6NUQ4 (Q6NUQ4 whole entry, looked up): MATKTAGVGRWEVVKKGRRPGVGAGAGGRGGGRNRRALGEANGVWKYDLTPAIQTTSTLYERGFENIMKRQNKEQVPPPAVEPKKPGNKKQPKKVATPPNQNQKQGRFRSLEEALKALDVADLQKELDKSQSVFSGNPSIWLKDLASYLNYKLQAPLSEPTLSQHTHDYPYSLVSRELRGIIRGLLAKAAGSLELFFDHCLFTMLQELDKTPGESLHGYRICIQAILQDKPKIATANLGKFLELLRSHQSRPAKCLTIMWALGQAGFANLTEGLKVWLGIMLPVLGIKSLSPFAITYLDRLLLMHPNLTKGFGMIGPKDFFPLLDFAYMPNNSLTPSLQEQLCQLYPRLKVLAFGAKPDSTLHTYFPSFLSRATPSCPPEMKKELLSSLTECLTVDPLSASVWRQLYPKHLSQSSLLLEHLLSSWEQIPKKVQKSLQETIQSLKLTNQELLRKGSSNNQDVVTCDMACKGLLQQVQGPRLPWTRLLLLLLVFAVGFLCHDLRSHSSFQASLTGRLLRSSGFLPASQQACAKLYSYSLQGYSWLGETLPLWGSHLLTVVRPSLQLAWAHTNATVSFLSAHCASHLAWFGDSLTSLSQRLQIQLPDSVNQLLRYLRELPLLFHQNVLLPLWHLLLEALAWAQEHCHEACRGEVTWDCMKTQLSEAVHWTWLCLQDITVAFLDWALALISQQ
inactive: [1] -0.04 | [2] 0.068 | [3] 0.009 | [4] 0.062 | [5] -0.002 | [6] -0.04 | [7] 0.121 | [8] 0.03 | [9] 0.041 | [10] -0.039

TMTC3 (UniProt Q6ZXV5)
inactive: [1] -0.03 | [2] 0.028 | [3] 0.009 | [4] 0.009 | [5] 0.012 | [6] 0.009 | [7] 0.022 | [8] 0.006 | [9] 0.028 | [10] -0.019

WBP4 (UniProt O75554)
inactive: [1] 0.113 | [2] 0.012 | [3] -0.032 | [4] -0.02 | [5] -0.015 | [6] 0.012 | [7] -0.031 | [8] -0.019 | [9] -0.046 | [10] 0.045

VTI1B (UniProt Q9UEU0)
Chain of UniProt Q9UEU0 (Q9UEU0 whole entry, looked up): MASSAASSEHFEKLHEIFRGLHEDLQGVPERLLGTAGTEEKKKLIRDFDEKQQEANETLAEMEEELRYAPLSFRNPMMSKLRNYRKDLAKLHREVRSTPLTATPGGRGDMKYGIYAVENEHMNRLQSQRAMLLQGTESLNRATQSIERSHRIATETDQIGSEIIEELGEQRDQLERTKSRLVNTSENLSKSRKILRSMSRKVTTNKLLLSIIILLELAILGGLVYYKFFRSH
inactive: [1] 0.041 | [2] 0.07 | [3] 0.055 | [4] -0.046 | [5] -0.008 | [6] 0.005 | [7] 0.004 | [8] -0.091 | [9] 0 | [10] 0.046

TOM1 isoform 2 (UniProt O60784)
Chain of UniProt O60784 (O60784 whole entry, looked up): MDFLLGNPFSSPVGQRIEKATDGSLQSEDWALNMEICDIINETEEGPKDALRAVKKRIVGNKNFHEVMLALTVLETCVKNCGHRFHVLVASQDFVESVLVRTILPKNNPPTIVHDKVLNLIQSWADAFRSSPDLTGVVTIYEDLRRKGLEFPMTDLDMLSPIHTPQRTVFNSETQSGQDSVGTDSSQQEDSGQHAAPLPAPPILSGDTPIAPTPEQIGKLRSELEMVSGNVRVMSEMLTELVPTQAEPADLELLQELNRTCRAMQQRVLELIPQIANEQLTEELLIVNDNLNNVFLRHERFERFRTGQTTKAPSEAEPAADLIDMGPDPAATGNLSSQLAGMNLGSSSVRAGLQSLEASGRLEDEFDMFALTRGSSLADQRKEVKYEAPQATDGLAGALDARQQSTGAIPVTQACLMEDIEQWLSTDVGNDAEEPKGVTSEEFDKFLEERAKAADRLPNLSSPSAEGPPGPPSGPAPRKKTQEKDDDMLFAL
inactive: [1] 0.033 | [2] -0.132 | [3] 0.001 | [4] 0.132 | [5] -0.025 | [6] -0.087 | [7] -0.024 | [8] -0.043 | [9] 0.009 | [10] 0.089

VWA8 (UniProt A3KMH1)
inactive: [1] -0.012 | [2] -0.003 | [3] -0.046 | [4] 0.072 | [5] 0.006 | [6] -0.017 | [7] 0.008 | [8] -0.013 | [9] 0.003 | [10] -0.049

USP48 isoform 8 (UniProt Q86UV5)
inactive: [1] -0.037 | [2] -0.403 | [3] -0.358 | [4] 0.197 | [5] 0.016 | [6] -0.462 | [7] -0.085 | [8] -0.044 | [9] 0.065 | [10] -0.081

UXT isoform 2 (UniProt Q9UBK9)
inactive: [1] 0.031 | [2] -0.056 | [3] -0.01 | [4] 0.077 | [5] -0.191 | [6] 0 | [7] 0.049 | [8] -0.027 | [9] -0.018 | [10] -0.078

UBE4A isoform 2 (UniProt Q14139)
inactive: [1] -0.024 | [2] -0.148 | [3] 0.145 | [4] -0.009 | [5] 0.006 | [6] -0.017 | [7] 0.021 | [8] -0.079 | [9] 0.03 | [10] -0.078

TRAPPC6B (UniProt Q86SZ2)
inactive: [1] 0.035 | [2] -0.068 | [3] -0.055 | [4] 0.031 | [5] -0.034 | [6] -0.046 | [7] 0.012 | [8] 0.008 | [9] -0.02 | [10] 0.022

TRIM23 (UniProt P36406)
Chain of UniProt P36406 (P36406 whole entry, looked up): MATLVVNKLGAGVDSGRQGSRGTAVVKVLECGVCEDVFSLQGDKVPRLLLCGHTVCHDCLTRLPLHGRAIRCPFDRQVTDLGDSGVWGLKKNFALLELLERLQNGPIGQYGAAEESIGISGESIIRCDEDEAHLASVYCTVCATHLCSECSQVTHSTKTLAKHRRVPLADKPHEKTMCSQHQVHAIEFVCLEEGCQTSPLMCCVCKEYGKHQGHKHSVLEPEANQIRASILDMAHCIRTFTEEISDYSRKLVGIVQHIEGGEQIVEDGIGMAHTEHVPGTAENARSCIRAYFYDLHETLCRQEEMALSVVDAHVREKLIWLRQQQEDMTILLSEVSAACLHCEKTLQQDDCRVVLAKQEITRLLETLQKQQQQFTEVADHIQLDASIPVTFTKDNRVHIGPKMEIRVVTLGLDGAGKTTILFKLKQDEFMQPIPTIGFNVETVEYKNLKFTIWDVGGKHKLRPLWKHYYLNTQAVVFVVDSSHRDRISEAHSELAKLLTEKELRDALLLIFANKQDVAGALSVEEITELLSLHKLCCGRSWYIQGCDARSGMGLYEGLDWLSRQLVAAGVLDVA
inactive: [1] 0.033 | [2] 0.075 | [3] -0.034 | [4] 0.032 | [5] -0.049 | [6] -0.004 | [7] 0.057 | [8] 0.035 | [9] 0.012 | [10] -0.039

WASHC3 (UniProt Q9Y3C0)
Chain of UniProt Q9Y3C0 (Q9Y3C0 whole entry, looked up): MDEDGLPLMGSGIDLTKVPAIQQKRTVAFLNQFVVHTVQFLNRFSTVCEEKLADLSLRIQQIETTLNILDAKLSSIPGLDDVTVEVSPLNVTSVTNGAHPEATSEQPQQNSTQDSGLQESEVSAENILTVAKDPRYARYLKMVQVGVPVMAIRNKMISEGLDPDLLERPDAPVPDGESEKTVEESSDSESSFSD
inactive: [1] 0.055 | [2] 0.026 | [3] 0.077 | [4] 0.054 | [5] 0.004 | [6] -0.02 | [7] -0.022 | [8] -0.02 | [9] -0.005 | [10] 0.008

USP14 (UniProt P54578)
inactive: [1] -0.007 | [2] -0.013 | [3] -0.047 | [4] 0.033 | [5] 0.012 | [6] -0.064 | [7] -0.025 | [8] -0.01 | [9] 0.044 | [10] -0.021

TRMT61A (UniProt Q96FX7)
inactive: [1] -0.018 | [2] -0.002 | [3] 0.134 | [4] 0.08 | [5] -0.038 | [6] 0.138 | [7] 0.286 | [8] 0.02 | [9] -0.03 | [10] 0.039

USP34 (UniProt Q70CQ2)
inactive: [1] 0.006 | [2] -0.102 | [3] -0.274 | [4] 0.069 | [5] -0.049 | [6] -0.164 | [7] -0.055 | [8] -0.015 | [9] 0.08 | [10] 0.002

UBE2Q1 (UniProt Q7Z7E8)
inactive: [1] -0.023 | [2] -0.001 | [3] -0.069 | [4] 0.027 | [5] 0.05 | [6] -0.143 | [7] -0.008 | [8] 0.048 | [9] 0.04 | [10] -0.017

Reference: the supplement of paper PMC10849652
